Ten molecules from the supplement of paper PMC4022240 can be followed below.

Sequences and labels used below:
T1: HaloTag-ATRX ADD domain (163-292)
T1 chain: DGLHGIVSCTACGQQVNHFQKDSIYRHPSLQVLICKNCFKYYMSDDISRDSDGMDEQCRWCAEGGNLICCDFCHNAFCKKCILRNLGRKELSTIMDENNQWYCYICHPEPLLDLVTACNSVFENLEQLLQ

B1: Unmod H1 variant A G K K A K K P A K A A A (peptide)
chain: AGKKAKKPAKAAA
B2: Unmod H1 variant E R G G V S L A A L K K A (peptide)
chain: ERGGVSLAALKKA
B3: Unmod H1 variant A S A A P E K P L A G K K (peptide)
chain: ASAAPEKPLAGKK
B4: Unmod H1 variant Y D V E K N N S R I K L G (peptide)
chain: YDVEKNNSRIKLG
B5: Unmod H1 variant I V Q A A S S S K E R G G (peptide)
chain: IVQAASSSKERGG
B6: Unmod H1 variant S K G T L V Q T K G T G A (peptide)
chain: SKGTLVQTKGTGA
B7: Unmod H1 variant L K K A L A A A G Y D V E (peptide)
chain: LKKALAAAGYDVE
B8: Unmod H1 variant S E T V P P A P A A S A A (peptide)
chain: SETVPPAPAASAA
B9: Unmod H1 variant P A G P S V S E L I V Q A (peptide)
chain: PAGPSVSELIVQA
B10: Unmod H1 variant I K L G I K S L V S K G T (peptide)
chain: IKLGIKSLVSKGT

± gives the standard deviation.

In the first test the target is T1, HaloTag-ATRX ADD domain (163-292). Kind of test: peptide microarray binding signal (635 nm), min-max normalized on array (fraction of array maximum); higher = stronger binding. The conditions noted are these: peptide region: Unmod H1 variant; binder concentration: 50 nM. In outline:
(§1)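 For each library, binding signal was taken as the triplicate-spot mean intensity and then min-max scaled. Spots of histone 13-mer peptide–cellulose conjugates on nitrocellulose, printed in triplicate with a Cy3 tracer, were probed for 1 h at 4°C with either biotin-labelled HaloTag reader fusions (10 nM to 1 μM) and streptavidin-Alexa Fluor 647 or rabbit histone antibodies (1:10,000 to 1:2,000) and anti-rabbit Alexa 647. Readout at 635 nm came from an Axon GenePix 4000B.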
For B1, the “peptide microarray binding signal” value worked out at 0.0147 ± 0.00057.

As to B2, the “peptide microarray binding signal” value amounted to 0.0175 ± 0.00043.

As for B3, the “peptide microarray binding signal” value was determined as 0.0171 ± 0.0014.

On to B4, for which the “peptide microarray binding signal” value is 0.0163 ± 0.00037.

For the molecule B5, the “peptide microarray binding signal” value came out at 0.0196 ± 0.0029.

Take B6: the “peptide microarray binding signal” value was found to be 0.0193 ± 0.0038.

B7: the “peptide microarray binding signal” value worked out at 0.0162 ± 0.00021.

For the molecule B8, the “peptide microarray binding signal” value was 0.0132 ± 0.00014.

As to B9, the “peptide microarray binding signal” value amounted to 0.0127 ± 0.00021.

B10: the “peptide microarray binding signal” value is 0.0221 ± 0.0027.

The test is the same for the next values; noted with them: peptide region: Unmod H1 variant; binder concentration: 500 nM.
In the case of B1, the “peptide microarray binding signal” value was 0.0114 ± 0.0028.

B2: the “peptide microarray binding signal” value is 0.0165 ± 0.00037.

B3: the “peptide microarray binding signal” value came to 0.0163 ± 0.00078.

Consider B4, for which the “peptide microarray binding signal” value came out at 0.0175 ± 0.00085.

B5: the “peptide microarray binding signal” value stood at 0.0152 ± 0.00061.

On to B6, for which the “peptide microarray binding signal” value is 0.0147 ± 0.00052.

With B7, the “peptide microarray binding signal” value stood at 0.0149 ± 0.00063.

Regarding B8, the “peptide microarray binding signal” value amounted to 0.00691 ± 0.00014.

With B9, the “peptide microarray binding signal” value is 0.00367 ± 0.00014.

On to B10, for which the “peptide microarray binding signal” value stood at 0.0236 ± 0.00098.

For a further test, the target named is HaloTag-ING2 PHD (mouse Ing2 200-280). The description is as above. The conditions noted are these: peptide region: Unmod H1 variant; binder concentration: 10 nM. In outline: as §1
Take B1: the “peptide microarray binding signal” value was 0.00507 ± 0.00099.

Take B2: the “peptide microarray binding signal” value came out at 0.0122 ± 0.00043.

For the molecule B3, the “peptide microarray binding signal” value came out at 0.00603 ± 0.00016.

With B4, the “peptide microarray binding signal” value worked out at 0.00841 ± 0.00067.

B5: the “peptide microarray binding signal” value is 0.0112 ± 0.00078.

Turning to B6, the “peptide microarray binding signal” value came to 0.003939 ± 2.1e-05.

For the molecule B7, the “peptide microarray binding signal” value was 0.00322 ± 3.5e-05.

With B8, the “peptide microarray binding signal” value amounted to 0.00448 ± 6.1e-05.

As for B9, the “peptide microarray binding signal” value was 0.00203 ± 3.6e-05.

In the case of B10, the “peptide microarray binding signal” value is 0.00656 ± 0.00055.

Still in this test, the particulars now being: peptide region: Unmod H1 variant; binder concentration: 100 nM.
As to B1, the “peptide microarray binding signal” value is 0.00539 ± 0.00095.

For B2, the “peptide microarray binding signal” value is 0.0252 ± 0.0017.

For B3, the “peptide microarray binding signal” value worked out at 0.0206 ± 0.0028.

For B4, the “peptide microarray binding signal” value came out at 0.0132 ± 0.00014.

For the molecule B5, the “peptide microarray binding signal” value was 0.0197 ± 0.0013.

Consider B6, for which the “peptide microarray binding signal” value amounted to 0.0162 ± 0.0012.

On to B7, for which the “peptide microarray binding signal” value came to 0.004606 ± 3.8e-05.

For the molecule B8, the “peptide microarray binding signal” value amounted to 0.00446 ± 0.00013.

With B9, the “peptide microarray binding signal” value came to 0.00177 ± 3.1e-05.

As to B10, the “peptide microarray binding signal” value worked out at 0.0191 ± 0.0018.

For a further test, the target named is anti-H3K4me3 antibody ab8580. The test is described as above. To be noted: peptide region: Unmod H1 variant; binder concentration: 1:2,000 dilution. Put shortly:
as §1
For B1, the “peptide microarray binding signal” value is 0.000585 ± 4.5e-05.

Consider B2, for which the “peptide microarray binding signal” value is 0.00283 ± 4.9e-05.

Take B3: the “peptide microarray binding signal” value came out at 0.00151 ± 4.1e-05.

In the case of B4, the “peptide microarray binding signal” value is 0.000944 ± 1.6e-05.

Take B5: the “peptide microarray binding signal” value was found to be 0.00279 ± 6.5e-05.

Turning to B6, the “peptide microarray binding signal” value was determined as 0.000812 ± 6.2e-05.

B7: the “peptide microarray binding signal” value came out at 0.000982 ± 5.9e-05.

Take B8: the “peptide microarray binding signal” value amounted to 0.00151 ± 2.3e-05.

For B9, the “peptide microarray binding signal” value is 0.00111 ± 0.00011.

As to B10, the “peptide microarray binding signal” value was determined as 0.00147 ± 3.9e-05.

Still in this test, the particulars now being: peptide region: Unmod H1 variant; binder concentration: 1:10,000 dilution.
B1: the “peptide microarray binding signal” value was determined as 0.000856 ± 8.9e-06.

In the case of B2, the “peptide microarray binding signal” value stood at 0.00496 ± 0.00014.

Consider B3, for which the “peptide microarray binding signal” value stood at 0.00262 ± 0.00011.

For the molecule B4, the “peptide microarray binding signal” value was 0.00114 ± 3e-05.

With B5, the “peptide microarray binding signal” value was 0.00708 ± 0.00071.

B6: the “peptide microarray binding signal” value was 0.0012 ± 2.4e-05.

As for B7, the “peptide microarray binding signal” value was 0.001655 ± 1.6e-05.

On to B8, for which the “peptide microarray binding signal” value came to 0.00223 ± 4e-05.

Take B9: the “peptide microarray binding signal” value came out at 0.00097 ± 2.6e-05.

In the case of B10, the “peptide microarray binding signal” value amounted to 0.00262.

For the next test, the target named is anti-H3K9me3 antibody ab8898. The test is described as above. The conditions noted are these: peptide region: Unmod H1 variant; binder concentration: 1:2,000 dilution. Put shortly:
as §1
Turning to B1, the “peptide microarray binding signal” value amounted to 0.000181.

Take B2: the “peptide microarray binding signal” value was 0.00225 ± 8.6e-05.

In the case of B3, the “peptide microarray binding signal” value was determined as 0.000891 ± 5.9e-05.

For the molecule B4, the “peptide microarray binding signal” value was determined as 0.000453 ± 1.5e-05.

Consider B5, for which the “peptide microarray binding signal” value worked out at 0.00216 ± 0.00024.

In the case of B6, the “peptide microarray binding signal” value is 0.000211 ± 2.2e-06.

Turning to B7, the “peptide microarray binding signal” value turned out to be 0.000861 ± 5.4e-05.

As for B8, the “peptide microarray binding signal” value came to 0.000891 ± 7.7e-05.

Consider B9, for which the “peptide microarray binding signal” value turned out to be 0.000438 ± 1.7e-05.

Take B10: the “peptide microarray binding signal” value came to 0.00109 ± 2.9e-05.

Still in this test, the particulars now being: peptide region: Unmod H1 variant; binder concentration: 1:10,000 dilution.
With B1, the “peptide microarray binding signal” value stood at 0.000692 ± 7.3e-06.

For the molecule B2, the “peptide microarray binding signal” value was determined as 0.00283 ± 4.9e-05.

Turning to B3, the “peptide microarray binding signal” value was 0.00115 ± 2e-05.

Take B4: the “peptide microarray binding signal” value came to 0.00075 ± 1.6e-05.

For B5, the “peptide microarray binding signal” value was determined as 0.00306 ± 0.00012.

As to B6, the “peptide microarray binding signal” value was 0.00075 ± 7.9e-06.

Turning to B7, the “peptide microarray binding signal” value came to 0.001211 ± 1.2e-05.

With B8, the “peptide microarray binding signal” value is 0.00115 ± 2e-05.

As to B9, the “peptide microarray binding signal” value stood at 0.00075 ± 7.9e-06.

For the molecule B10, the “peptide microarray binding signal” value came to 0.001441 ± 1.4e-05.
